Cell viability and kynurenine production data for six compounds are collected here from the supplement of paper PMC13094657.

± gives the standard deviation of the averaged measurements.

The subject of experiment [1] is MDA-MB-231. In words: cell viability relative to vehicle unstimulated control (fraction); higher = more viable cells. Conditions: pre-treatment time: 18 h then 24 h IFNg/TNF.
In experiment [2] the test system is MDA-MB-231. The experiment is described as follows: kynurenine production, fold change vs DMSO IFNg/TNF control; higher = more kynurenine produced (less inhibition). The settings on record: pre-treatment time: 18 h then 24 h IFNg/TNF. In outline:
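MDA-MB-231 cells (7 × 10^4/well, 96-well plates, seeded 24 h earlier) were pre-treated 18 h with each natural product in 0.1% DMSO, then stimulated 24 h with IFNγ (1 U/ml) and TNF (6.25 ng/ml) at 37°C. Supernatant kynurenine was read at 492 nm after trichloroacetic acid and p-dimethylaminobenzaldehyde treatment, against 0–100 μM standards. Kynurenine production is the fold change over cytokine-stimulated vehicle wells on the same plate, averaged over duplicate plates in the first screening round.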
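Throughout, for cell viability relative to vehicle unstimulated control: viability of the cells left after supernatant collection, read with Deep Blue dye added for 4 h, as absorbance at 570 nm minus 600 nm.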

Consider `Cc1cc(O)c2c(c1)C(=O)c1cc(O)cc(O[C@@H]3O[C@H](CO)[C@@H](O)[C@H](O)[C@H]3O)c1C2=O` [Emodin-8-glucoside] (compound dose: 10 uM), for which, in the experiment on MDA-MB-231 [1], the cell viability was found to be 0.9845 ± 0.0046. Also, the kynurenine production with MDA-MB-231 [2] was found to be 0.872 ± 0.14.
On to `C=C(C)[C@@H]1CC[C@]2(C=O)CC[C@]3(C)[C@H](CC[C@@H]4[C@@]5(C)CC[C@H](O)C(C)(C)[C@@H]5CC[C@]43C)[C@@H]12` [Betulinaldehyde] (compound dose: 10 uM), for which the cell viability with MDA-MB-231 [1] was determined as 1.005 ± 0.0091. The kynurenine production with MDA-MB-231 [2] was found to be 0.697 ± 0.12.
Take `C=C[C@H]1[C@H](O[C@@H]2O[C@H](CO)[C@@H](O)[C@H](O)[C@H]2O)OC=C2C(=O)OCC[C@]21O` [Swertiamarin] (compound dose: 10 uM): the cell viability in the experiment with MDA-MB-231 [1] was 0.9564 ± 0.0069. Besides, the kynurenine production in the experiment on MDA-MB-231 [2] amounted to 0.912 ± 0.14.
As to `CC(CC(=O)C[C@](C)(O)[C@H]1CC(=O)[C@@]2(C)C3=C(C(=O)C[C@]12C)[C@@]1(C)CCC(=O)C(C)(C)[C@@H]1C[C@@H]3O)C(=O)O` (some centres not stated) [Ganoderic acid N] (compound dose: 10 uM), the cell viability in the experiment with MDA-MB-231 [1] came to 1.03 ± 0.053. Besides, in the experiment with MDA-MB-231 [2], the kynurenine production was 0.857 ± 0.12.
On to `O=C1O[C@H]2[C@@H]3OC(=O)c4cc(O)c(O)c(O)c4-c4c(O)c(O)c5oc(=O)c6c(c(O)c(O)c7oc(=O)c4c5c76)-c4c(cc(O)c(O)c4O)C(=O)OC[C@H]3OC(O)[C@@H]2OC(=O)c2cc(O)c(O)c(O)c2-c2c1cc(O)c(O)c2O` (mixture of isomers) [Punicalagin] (compound dose: 10 uM), for which the cell viability with MDA-MB-231 [1] is 1.001 ± 0.0011. Also, the kynurenine production in the experiment with MDA-MB-231 [2] came out at 0.1 ± 0.0087.
For `CN1CCC[C@H]1c1cccnc1` [(-)-nicotine] (compound dose: 10 uM), in that order: 0.978 ± 0.08 and 1.04 ± 0.11.
